Key:
Assay in all cases: PBM binding z-score (relative to random genomic background probes); higher = stronger binding; sequences stand for … in GC…GCGATTGACAGCGTAGAATGAAGG
[1] = system: RARb homodimer (NR concentration 270 nM)
Procedure, shortened: (§1)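 Antibodies against each partner of ligand-free nuclear receptor dimers (one per run) detected binding on custom Agilent 4×180K protein-binding microarrays after 1 h incubation. The double-stranded probes had 34-nt variable regions carrying direct-repeat seeds, single-nucleotide variants, half-site ablations and random human genomic background sequences. Binding z-scores, from regression-normalized fluorescence, use the random background probes as reference.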

[2] = system: RARg:RXRa (NR concentration 270 nM, RXRa partner concentration 90 nM)
Procedure, shortened: as §1

[3] = system: RARg homodimer (NR concentration 270 nM)
Procedure, shortened: as §1

[4] = system: RXRa DBDmut IVT, anti-RXR (DBD mutation: RXRa K156A/R161A, NR concentration 90 nM)
Procedure, shortened: as §1

[5] = system: RXRa homodimer (NR concentration 180 nM)
Procedure, shortened: as §1

[6] = system: THRa:RXRa (NR concentration 90 nM, RXRa partner concentration 90 nM)
Procedure, shortened: as §1

[7] = system: THRa homodimer (NR concentration 90 nM)
Procedure, shortened: as §1

[8] = system: VDR:RXRa (NR concentration 270 nM, RXRa partner concentration 90 nM)
Procedure, shortened: as §1

[9] = system: VDR homodimer (NR concentration 270 nM)
Procedure, shortened: as §1

Sequence | PBM binding z-score [1] | PBM binding z-score [2] | PBM binding z-score [3] | PBM binding z-score [4] | PBM binding z-score [5] | PBM binding z-score [6] | PBM binding z-score [7] | PBM binding z-score [8] | PBM binding z-score [9]
CTCGAAAGGTCGTGCTCAGGTGAGTATTCCAAAC | 3.11 | 5.04 | 3.61 | 2.25 | 4.55 | 4.04 | 1.31 | 3.26 | 0.806
TTACCAAGTTGAAGGTCGTTGATCCCTCTGTAGA | 1.15 | 0.339 | 0.342 | 1.07 | 1.2 | 1.26 | 0.0178 | 1.13 | 1.49
TCGAGAAGGTTAGGGGCATTCAGAATGGCGTCGA | 1.46 | 1.08 | 0.841 | 0.703 | 1.45 | 1.12 | 0.127 | 1.12 | 0.971
TCATATAGGTACATGCTAGGTGAAAGTCCGATCT | 0.598 | 0.521 | 0.462 | 2.05 | 0.745 | 2.02 | 0.723 | 0.884 | 0.987
CGAACAAGGGCATGAGTTGATAGCAAATGCCGAT | 0.58 | 1.12 | 1.42 | 1.3 | 0.715 | 0.492 | -0.294 | 0.706 | 1.18
TCTCCTAGGTCAGTTGGTCAGCTAACGAGCTGCC | 2.95 | 3.2 | 3.85 | 1.16 | 1.38 | 1.79 | 0.747 | 0.839 | 0.116
CCAACTAGGTCAGAACAGGACAGTGAAGGATGAT | 2.43 | 2.41 | 3.03 | 1.3 | 1.22 | 3.67 | 0.727 | 1.08 | 0.723
TGATATAGGTAAAGGTGAAAGTCGAACGATATGA | 1.61 | 1.55 | 1.43 | -0.501 | 2.09 | 1.57 | -0.161 | 0.866 | -0.09
TAGCCTAGGTCCTGCGGGCCAGTATAGTGTCGGC | -0.744 | -0.626 | -0.818 | -1.46 | -0.822 | -1.56 | -0.966 | -1.05 | -0.992
CCTACCAGGCCAGGGTCACTCAAGCATTTCGCTT | 2.84 | 3.13 | 2.44 | -0.231 | 3.18 | 2.98 | 1.56 | 2.7 | 1.29
TCTATTAGTTGAACGGCAACCGACGAGTCCGTTT | -0.12 | 0.0941 | -0.2 | 1.53 | 0.254 | -0.127 | 0.107 | 0.759 | 0.971
CCTACTGGGCCGTCAGGTCATTGATATCAACGTT | 2.18 | 1.33 | 1.37 | 0.28 | 1.11 | 3.18 | 3.49 | 1.32 | 1.16
CCTATTAGTTGACCATAAGGGCCACCGAAGCTCG | 1.51 | 0.432 | 0.644 | 0.143 | 0.414 | 0.438 | 0.222 | 0.0922 | 0.354
TCATATACGTAAATGCTAGGTGAAAGTCCGATCT | 0.562 | 0.251 | 0.209 | 1.77 | 0.598 | 0.97 | 0.696 | 0.839 | 0.147
CCGACCGGGGCAAAGGTTACCATACTCAGTACGA | 2.34 | 3.83 | 2.02 | 0.0663 | 4.51 | 2.47 | 0.202 | 2.06 | 0.185
ACAGACAGGTGATGAAGGGAACTCAGGCTATCAT | 0.0495 | 0.231 | 0.46 | -0.425 | 0.238 | 0.341 | -0.114 | -0.182 | -0.128
CTCGAAGGGTCGTGCTCAGGTGAGTATACCAAAC | 1.59 | 3.39 | 2.01 | 1.01 | 2.52 | 3.65 | 0.851 | 1.59 | 0.628
ACAGTCAGGTGATGAAGGTAACTCAGGCTATCAT | 0.23 | 0.23 | 0.365 | -0.243 | 0.405 | 1.19 | 0.0421 | -0.0524 | -0.453
AGAATGAGGTTACCAAAGATCAGGAAAACGCTTG | 0.544 | 2.13 | 1.58 | 1.15 | 2.56 | 2.88 | 0.443 | 1.35 | 0.0267
CCTAGCAGGCCAGGGTCACTGAAGCATTTCGCTT | 2.95 | 3.32 | 2.91 | 0.172 | 3.86 | 3.07 | 1.02 | 2.68 | 1.19
TCATATAGGTAAGTGCTAGGTGAAAGTCCGATCT | 0.823 | 0.114 | 0.186 | 1.23 | 0.629 | 0.873 | 0.473 | 0.679 | 0.173
CGAACTAGGTCTGAACAGGACAGTGAAGGATGAT | 0.0456 | 0.195 | 0.136 | -0.233 | 0.134 | 0.536 | -0.761 | -0.557 | -0.4
CGAACTAGGTCAACCAGGACAGTGAATACATTGA | 3.24 | 4.4 | 5.25 | 1.8 | 2.99 | 3.53 | 1.82 | 4.96 | 1.85
TCTTCTAGATCAGCAGGTTAAGAAAGCTGGCCAA | -0.301 | 0.12 | 0.0708 | 0.571 | 0.331 | 0.17 | -0.696 | 0.175 | -0.431
CCTAGCAGGCCAATCTGGGTCACCCAAGGCTTGA | 2.55 | 1.34 | 1.38 | -0.396 | 1.07 | 3.92 | 0.793 | 0.707 | -0.51
TAGCCTAGGTCATTGGGCAAGTATAGTACGCATC | 2.69 | 3.66 | 4.09 | 1.86 | 2.94 | 2.63 | 0.731 | 2.09 | 1.44

Sequence | PBM binding z-score [1] | PBM binding z-score [2] | PBM binding z-score [3] | PBM binding z-score [4] | PBM binding z-score [5] | PBM binding z-score [6] | PBM binding z-score [7] | PBM binding z-score [8] | PBM binding z-score [9]
CCGACGGGGGCATAAGGTTACCATAAGCCAGCCC | 2.78 | 4.76 | 3.14 | 2.15 | 3.62 | 3.58 | 1.76 | 3.5 | 2.1
AGAACGAGGGCACGGTGAGTTGATAGCAGAGTAG | 1.6 | 2.2 | 2.31 | 1.82 | 1.53 | 2.18 | 0.165 | 2.56 | 2.1
AAATGTAGGTTAGCTGGGGTCATTCAGACTAGGC | 3.76 | 4.06 | 2.95 | 1.87 | 5.4 | 5.36 | 3.23 | 6.03 | 5.33
TCTCGGTGGACACGAAAGGTCAGAGCTCGACATC | 4.36 | 4.38 | 4.33 | 0.665 | 4.52 | 2.96 | 0.543 | 2.84 | 0.45
CCTTAAGGGTCAAGGTTATAGCACGGGTGGTACG | 4.66 | 6.46 | 6.85 | 2.7 | 6.61 | 3.66 | 1.03 | 4.72 | 2.39
GATACAGGGTCAGCTAGAGGACAGAGTATGGAAA | 3.71 | 6.86 | 4.97 | 1.16 | 4.03 | 3.79 | 1.05 | 3.75 | 0.873
GCGACTTGGGCATCAGCAGGTTACCATAACTTAA | -0.0318 | -0.252 | -0.319 | -0.131 | -0.00546 | 0.236 | 0.128 | -0.417 | -0.321
CCTGCTAGGTCATGGTCAGATAATCTACAGTATG | 3.05 | 3.94 | 4.66 | 1.69 | 3.04 | 3.1 | 1.49 | 1.62 | 0.43
AGAACGAGGGCAATAAGTTGATAGCACGGGTGGC | 1.11 | 1.23 | 1.56 | 1.9 | 0.767 | 0.873 | -0.185 | 3.26 | 2.26
CCAGACAGGTGAAAAGGTAACTCAGCCTCGATTA | 1.49 | 1.96 | 0.973 | 0.272 | 1.52 | 0.971 | 0.514 | 0.369 | -0.0428
CGAACTAGGTCATCCAGGACAGTAAATACATTGA | 2.98 | 4.05 | 4.72 | 2.51 | 2.89 | 3.58 | 2.2 | 4.71 | 2.45
TAGCCTAGGTCATTCAGGGGCCTGTATAGAAAGC | 2.65 | 4.31 | 4.02 | 1.75 | 2.48 | 3.54 | 0.286 | 2.69 | 1.04
TCTTGTAGATCAGCAGGTTAAGAACGCTGGCCAA | -0.0185 | -0.0606 | -0.396 | 0.288 | 0.146 | -0.0457 | -0.571 | 0.123 | -0.247
CGAACTAGGTCAGAACAGGACAGAGAAGGATGAT | 1.89 | 2.45 | 3.27 | 0.331 | 1.2 | 3.39 | 0.271 | 0.496 | 0.244
GCTGCTAGGCCAGGTTGGTCAGCTAACGGGTACG | 6.85e-05 | -0.5 | -0.124 | -0.332 | -0.773 | -0.787 | -1.23 | -1.03 | -0.861
AATACAGGGTCATCGTCGGCCAGAGTACGCACAG | 3.96 | 5.6 | 5.02 | 3.4 | 6.37 | 4.1 | 1.64 | 5 | 3.57
CCAGACAGCTGAAAGGTAACTCAGTCTGGTACGC | -0.175 | -0.0986 | -0.184 | 0.0606 | 0.212 | 0.0566 | -0.51 | -0.0821 | -0.0523
TCATATAGGTAAACAGGTTAAAGTCCGTAAGTTA | 1.19 | 1.04 | 0.666 | 1.85 | 1.62 | 1.26 | 0.613 | 1.88 | 1.01
CCGACTGGGGCAGAGAGGTTACCATACCATCCGG | 1.54 | 1.33 | 1.2 | -0.642 | 1.23 | 1.02 | -0.309 | 1.73 | 0.35
TAGCCTAGGACATGGGCCAGTATACCACGCGAAC | -0.0727 | -0.00552 | 0.0243 | -0.981 | -0.0222 | 0.476 | 0.11 | -0.512 | -0.526
ATGTCTAGGTAAAGATAGTTCAGTGAATGCAAAT | 0.94 | 0.598 | 0.794 | -0.0644 | 0.151 | 0.506 | -0.0958 | 0.565 | 0.431
TCTAGTTGGTCACGGAGGTCACACCCGACGGGTA | 3.93 | 4.53 | 4.61 | 0.865 | 4.68 | 3.44 | 2.28 | 5.67 | 3.22
ATCTCTAGGTAAAGTTCACTGAAAGATCGATAGA | 3.34 | 3.14 | 3.42 | 2.2 | 2.82 | 1.95 | 0.46 | 2.89 | 3.79
ATATGAAGGTTACATCCGGGTCATTCAGGCTATG | 3.52 | 4.75 | 2.62 | 1.08 | 3.74 | 4.11 | 2.47 | 4.85 | 2.96
CGTCCCAGGTCATAGGAGGTCAGTGAAGACAGAT | 4.84 | 5.47 | 5.84 | 2.74 | 4.75 | 4.89 | 3.13 | 6.01 | 3.59
CGTCCAAGGTTATAGGAGGTCAGTGAAGACAGAT | 3.79 | 3.62 | 3.5 | 1.48 | 2.87 | 4.89 | 1.69 | 4.85 | 2.1

— the supplement of paper PMC6555819
